The values that follow come from ChEMBL document CHEMBL3988442, “University of Dundee, Small-Polar-MMV Screening Library” (2021).

SMILES strings stand for the structures.

This test addresses AMP-activated protein kinase, AMPK (Homo sapiens) (UniProt P54646+O43741+P54619+Q9UGJ0+Q9Y478+Q13131+Q9UGI9). The test is described as follows: AMP-dependent Kinase enzyme assay. An in vitro enzyme assay that detects ADP turnover that is directly proportional to AMPK activity. This uses naive AMPK that is activated during the assay with MK-8722. The arrangement: scale not given: direction of the effect not stated beside the values. The settings on record: 30 µM. It counts as functional.
In the case of `Cc1nc(C2CCCN2CC(=O)N(Cc2ccsc2)C2CC2)no1` (centres undefined), the Percent Effect was -3.86%.

On to `CC(C)S(=O)(=O)N1CCC(c2cc3n(n2)[C@@H](C(F)(F)F)C[C@@H](C)N3)C1` (some centres undefined), for which the Percent Effect is -46.3%.

Regarding `O=C(CSCC1CC1)N1CCCC(c2nccn2Cc2ccncc2)C1` (centres undefined), the Percent Effect is -12.9%.

As to `CC(=O)N1CCCN(c2nccc(-c3cn(C)nc3C)n2)CC1`, the Percent Effect was -0.173%.

As for `COc1ccc(C2CCCN2S(=O)(=O)N(C)CC(C)C)cc1` (centres undefined), the Percent Effect was 6.36%.

For the compound `Cc1cccc2[nH]c(C3CCN(C(=O)c4ccnn4C)CC3)nc12`, the Percent Effect was 3.06%.

With `Cc1nc(CN2CCc3nn(C(C)C)c(=O)cc3C2)oc1C`, the Percent Effect was -91.7%.

As to `COc1cc(CNC(=O)NCc2c(C)cc(C)[nH]c2=O)ccc1C`, the Percent Effect was -0.139%.

`Fc1cccc(-c2nc(CN3CCOC(Cn4cccn4)C3)co2)c1` (centres undefined): the Percent Effect was -6.81%.

As to `O=C([C@@H]1CC[C@@H]2[C@@H](CCN2Cc2ccoc2)O1)N1CCCC1`, the Percent Effect is -5.44%.

For `Cn1cccc1C(=O)N1CCC2(CC1)CN(c1ccccn1)CCO2`, the Percent Effect is -0.668%.

Regarding `CCc1ccc(NS(=O)(=O)CC2=NC(=O)n3cccc3C2=O)cc1`, the Percent Effect turned out to be 11.5%.

Take `CC(=O)c1ccc(OCC(=O)NC(C)CCc2ccco2)cc1` (centres undefined): the Percent Effect amounted to 7.91%.

For `CN(C)CC(=O)N1CCCC2(CCC(=O)N(CCc3c[nH]cn3)C2)C1` (centres undefined), the Percent Effect is -0.193%.

Take `N#Cc1cccc(S(=O)(=O)N2CCCCC2CCN2CCCC2=O)c1` (centres undefined): the Percent Effect is -6.45%.

As for `O=C(NCC(O)c1ccc(F)c(F)c1)c1cccnc1O` (centres undefined), the Percent Effect worked out at 1.02%.

In the case of `Cc1cccc(CN2C(=O)CC[C@@H]3[C@H]2CCN3Cc2ccc(C)s2)n1`, the Percent Effect is 9.98%.

Take `CC(=O)N1CC[C@H]2OCC[C@@]2(C(=O)NCc2ccco2)C1`: the Percent Effect was -0.449%.

`CSC(C)(C)CNC(=O)NC1CCN(C)CC1`: the Percent Effect was -2.46%.

On to `CN(Cc1ncc(-c2ccccc2)o1)CC1CCCN1c1cccnn1` (centres undefined), for which the Percent Effect came out at 3.71%.

On to `Cc1noc([C@H]2C[C@@H]3CCN(CC4CC4)C[C@H]3O2)n1`, for which the Percent Effect worked out at 4.66%.

As for `O=C(O)c1cc2c(nc1O)CC(c1cccc(Cl)c1)CC2=O` (centres undefined), the Percent Effect amounted to 28.2%.

Take `COCCCC(=O)NS(=O)(=O)c1ccc2c(c1)OCCCO2`: the Percent Effect was -3.3%.

In the case of `Cc1nn(C)c(Cl)c1CNCc1cccnc1N1CCOCC1`, the Percent Effect was -0.469%.

As to `CN(Cc1ccc(F)cc1)CC1(O)CCCN(CC(C)(C)C)C1=O` (centres undefined), the Percent Effect is -3.53%.

`CN(CC(=O)N1CCC(Oc2ccccc2)CC1)c1cnccn1`: the Percent Effect was -3.35%.

Take `CC(=O)N1CCn2c(COCc3csc(C)n3)cnc2C1C` (centres undefined): the Percent Effect was -3.96%.

For `Cc1cc(C)c(CNC(=O)N2CCCC2C(N)=O)c(=O)[nH]1` (centres undefined), the Percent Effect amounted to 7.27%.

As for `Cc1ccc(N2CCCC(NCC(=O)NCC3CC3)C2)nn1` (centres undefined), the Percent Effect was -6.37%.

With `O=C1CC(c2ccc(F)c(F)c2)c2snc(C(=O)O)c2N1` (centres undefined), the Percent Effect is 4.23%.

On to `Cc1nc(-c2ccccc2)sc1C(=O)NCCNc1ncccn1`, for which the Percent Effect was -5.12%.

For `CNS(=O)(=O)c1cccc(CNC(=O)c2c(C)nn(C)c2C)c1`, the Percent Effect is -3.57%.

As to `Clc1ccc(CN2CCCC(Cn3cncn3)C2)c2ncccc12` (centres undefined), the Percent Effect was -0.804%.

Consider `CCN(CC)Cc1cn2c(n1)CN(C(=O)c1cnccn1)CC2`, for which the Percent Effect was 3.85%.

On to `CN(C)C(=O)[C@H]1C[C@@H]2CN(S(=O)(=O)Cc3ccccc3)C[C@H]1O2`, for which the Percent Effect was 5.4%.

Take `CCc1nc(C2CCCN(C(=O)c3cccc4cn[nH]c34)C2)no1` (centres undefined): the Percent Effect is 1.19%.

For the compound `CC(C(=O)NCCOc1ccc2c(c1)OCO2)n1cncn1` (centres undefined), the Percent Effect is -6.18%.

`CC(C)OCCCNC(=O)CN1CCC(N2CCN(C)C2=O)CC1`: the Percent Effect was -9.11%.

For the compound `CN(C)c1nc2c(c(=O)[nH]1)CCN(C(=O)c1cccc3nccnc13)C2`, the Percent Effect was -1.68%.
